The whole screen tested about 69,000 compounds, of which about 8,600 (12%) showed an effect of 50% or more. The full list was thinned out, with strong results kept by preference.
Test system: Plasmodium berghei
Assay: Screen against P. berghei liver stage (PbLuc), transformed with Luciferase, at 10uM
Type: functional, HepG2
Conditions: tested at 10 uM

| SMILES | INHIBITION |
| --- | --- |
| O=C(NC1CCCC1)c1nc(COc2ccc3c(c2)OCO3)no1 | 62.9% |
| CSCC[C@H](NC(C)=O)C(=O)N(C)Cc1ccc(-n2cccn2)cc1 | 54.4% |
| Cc1cnn(C2CCCN(C(=O)c3cccc(-n4cnnn4)c3)C2)c1 (centres undefined) | 14.75% |
| CN(C)C[C@@H]1C[C@@H]2CN(Cc3nccn3C)CC[C@@H]2N1CC1CC1 | 51.2% |
| CN1CCOC(CNCc2coc(-c3cccc(Cl)c3)n2)C1 (centres undefined) | 33.7% |
| CCCc1noc(CCC(=O)N2CCCC2c2ccncc2)n1 (centres undefined) | 13.3% |
| CN(C(=O)c1ccccc1NCC(=O)O)C(C1CC1)C1CC1 | 25.8% |
| Cc1nn(C)c(C)c1CCC(=O)NCC1(C(N)=O)CCOCC1 | 26.4% |
| CC(c1ccncn1)N(C)Cc1cc(O)c2cc(F)ccc2n1 (centres undefined) | 28.3% |
| COc1ccc(CCNC(=O)c2ccc(=O)n(C)c2)c(Cl)c1 | 1.74% |
| Cc1ccc2c(c1)OC(C)CN2C(=O)Cc1ccc(C)nc1 (centres undefined) | 59.1% |
| O=C1c2cccnc2OC(CN2CCOCC2)CN1C1CCC1 (centres undefined) | -10.3% |
| COc1ccccc1CC(=O)N1C[C@@H]2CC[C@H]1CN(Cc1cscn1)C2 | 29.6% |
| Cn1nnnc1SCC1Cc2ccccc2O1 (centres undefined) | 17.2% |
| COCC1c2c(cnn2C)CCN1Cc1ccc(F)cc1 (centres undefined) | 21.6% |
| c1cc2c(cc1-n1nc(C3CC3)nc1-c1csnn1)OCCO2 | 27.2% |
| CC(C)(C)c1ncc(S(C)(=O)=O)c(C2CCCNC2)n1 (centres undefined) | 25.3% |
| COCC(=O)N1CCCCC1c1nc(C)c2c(n1)N(C1CC1)C(=O)CC2 (centres undefined) | 36.9% |
| O=C(N1CCOCC1)[C@@]12CCO[C@@H]1CCN(Cc1cccc(F)c1)C2 | 95.1% |
| O=C(OC1CCC1)c1ncccc1C(F)(F)F | 42.8% |
| COc1ccccc1C(O)CNc1c(C#N)c(=O)n(C)c(=O)n1C (centres undefined) | 46.2% |
| CC[C@@H](c1ccccc1)n1c(CCN)n[nH]c1=O | 39% |
| Cc1c(C(C)NC(=O)C2CCCC2)cnn1C (centres undefined) | -8.87% |
| CS(=O)(=O)CCN(CCc1cccc(F)c1)C1CC1 | 30.9% |
| CC(C)NC(=O)N(C)C(c1cccc(F)c1)c1ccccn1 (centres undefined) | -132% |
| CC(C)(O)CN1CCN(C(=O)c2cccn2Cc2cccnc2)CC1 | 34.6% |

| SMILES | INHIBITION |
| --- | --- |
| CC(NC(=O)NCCCn1cncn1)c1ccncc1 (centres undefined) | 33% |
| Cc1cc(C)c(C(=O)NC(c2nnc3n2CCNCC3)C(C)C)c(C)c1 (centres undefined) | 37.7% |
| CC(=O)N1CCCC1C(=O)NCCOc1ccc(C(C)C)cc1 (centres undefined) | 29.4% |
| CC(=O)NCCc1ccc(S(=O)(=O)Nc2ccc(C)c(F)c2)s1 | 32.3% |
| C[C@@H]1CN(S(=O)(=O)c2ccc(F)cc2Cl)C[C@]1(C)O | 5.94% |
| Cc1nn(C)c(C)c1CC(=O)N1CCC(Nc2cccnn2)CC1 | 53.5% |
| COCCN1CCC2(CC1)CN(C(C)=O)c1ccc(C)cc12 | -33% |
| COC1CCN(C(=O)c2ccccc2NCc2cccnc2)CC1 | -30% |
| CC(C)[C@H]1CN(C2Cc3ccccc3C2)C[C@@H]1NS(=O)(=O)N(C)C | 55% |
| Cc1nc(N2CCCC2)ncc1-c1cc(O)nc(N2CCN(C)CC2)n1 | 20.1% |
| CC(C)N(Cc1ccc(C#N)cc1)C(=O)NCCNc1ncccn1 | 55.1% |
| CC(C)N(CC(N)=O)Cc1csc(C(C)(C)C)n1 | -7.31% |
| Cn1cc(N2CCCC(NCc3cccc4c3OCCCO4)C2)cn1 (centres undefined) | 11.1% |
| Cc1nn(C)c(C)c1C1COCCN1c1ncnc2c(C)cccc12 (centres undefined) | 28.6% |
| COC(=O)Cn1c(C)cc(=O)n2nc(-c3cccs3)nc12 | 29.2% |
| O=C(c1csc(I)c1)N1CCc2c(ncn2C2CC2)C1 | 76% |
| CC(C)C(NC(=O)C1CC1)c1cc(O)nc(-c2cccnc2)n1 (centres undefined) | 3.4% |
| O=C(NCc1ccnc(C2CCCOC2)n1)c1cccs1 (centres undefined) | 33.5% |
| CCOCCCNC(=O)C(C)n1cc(Br)cn1 (centres undefined) | 5.05% |
| COCCN1C[C@@H]2CC[C@H]1CN(Cc1nc3ccccc3n1C)C2 | -35% |
| c1cc(CN2CCCCC2c2ccc(Nc3cnccn3)nc2)ccn1 (centres undefined) | 43.1% |
| c1nc2c(c(NC3COC4(CCCC4)C3)n1)CCNCC2 (centres undefined) | 37.7% |
| CC(C)NC(=O)CC1CC2(CCN(CC3CC3)CC2)Oc2ccccc21 (centres undefined) | -2.35% |
| CC(=O)N1N=C(c2ccco2)OC1C(=O)NCC(C)C (centres undefined) | -4.32% |
| Cc1nc(C)c(CC(=O)Nc2nnc(C)s2)c(=O)[nH]1 | 20.1% |
| CC1CCc2nn(CCNC(=O)c3ccco3)c(=O)cc2C1 (centres undefined) | -16.9% |

| SMILES | INHIBITION |
| --- | --- |
| N#Cc1ccnc(SCC2CN=C(N3CCOCC3)S2)c1 (centres undefined) | 52.6% |
| O=C(c1cnccn1)N1C[C@H]2CC[C@@H](C1)N(C(=O)CCc1ccsc1)C2 | -69.6% |
| COc1ccc(C(C)NC(=O)Cn2ccc(=O)n(C)c2=O)cc1OC (centres undefined) | 31.9% |
| COCC(=O)N1CCN(C(=O)C2(c3ccc(C)c(OC)c3)CC2)CC1 | 50.9% |
| CN1CCCCCC1C(=O)N1CCCN(c2ccccc2)CC1 (centres undefined) | 45.6% |
| Cc1nc(C)n(CC2CN(Cc3ccccc3C#N)CCO2)n1 (centres undefined) | 5.9% |
| Cc1nn(C)c2c(N(C)Cc3ccco3)nc(C3CC3)nc12 | 19.7% |
| COc1no[n+]([O-])c1-c1ccccc1 | 63.5% |
| Cc1cc(C[C@@H]2COC[C@H]2NCc2ccc(C)c(C)c2)on1 | 1.5% |
| C=C(C)COc1cccc(CNCc2nc3ccccc3c(=O)[nH]2)c1 | 28.5% |
| c1ccc(COc2ccccc2CNC2CCc3ncnn3C2)cc1 (centres undefined) | 26.9% |
| CC(Cn1ccnc1)NC(=O)N(C)Cc1ccsc1 (centres undefined) | 57.4% |
| Cn1cc(C(=O)NCc2cn3c(n2)CN(CC2CCOCC2)CC3)cn1 | 9.54% |
| CSC1(CNC(=O)c2cccc(-n3cccn3)c2)CCOCC1 | -46.4% |
| CCN1CCN(C(=O)c2cc(NC(=O)c3ccccc3)n(C)n2)CC1 | 75.7% |
| CN(C)C(=O)CN1CCC2(CCCN(Cc3cccnc3)C2)C1=O (centres undefined) | 72.9% |
| Cc1ccc(CN2CCc3onc(C(=O)NC(C)C)c3C2)o1 | 45.4% |
| CCS(=O)(=O)N1CCCC2(CCCN2Cc2cccc(F)c2)C1 (centres undefined) | -22.1% |
| Cc1cccc(N2CCC3(CCCN(C(=O)Cc4cccnc4)C3)C2)n1 (centres undefined) | 17.5% |
| O=c1[nH]c(-c2ccccn2)nc2c1CCN(Cc1cccc(O)c1)C2 | 11.1% |
| COc1cccc(OCCc2nnc(NC(C)=O)s2)c1 | -8.9% |
| CCc1csc(CNc2cc(C)nc(-c3cccnc3)n2)n1 | 56.05% |
| CNc1oc(COc2ccc3c(c2)OCO3)nc1C#N | 41.5% |
| COc1ccc(CN2CCCCCC2c2cccs2)c(OC)c1 (centres undefined) | 10.2% |
| COCc1ccc(C(=O)N(CCC#N)Cc2ccccn2)cc1 | 44% |
| Cc1nc(CN2C(=O)C[C@@H]3[C@@H]2CCN3Cc2cnn(C)c2)cs1 | -8.51% |

| SMILES | INHIBITION |
| --- | --- |
| CCc1nc(CN(C)c2nccc(N3CCCC(O)C3)n2)no1 (centres undefined) | 20.3% |
| CC(C)n1cnc2c(-c3cccnc3)nc(C3CCNCC3)cc21 | 55.7% |
| Cn1nccc1-c1nnn2c1COCC(CNCC1CC1)C2 (centres undefined) | 45.7% |
| O=C(c1ccc(N2CCCC2)nc1)N1CCCC(n2cncn2)C1 (centres undefined) | -29.5% |
| Cc1ccc(NCCCNC(=O)C2CC3(CCNCC3)CN2C)nc1 (centres undefined) | 37.1% |
| Cn1cnc2c1CCN(Cc1noc(-c3ccccc3)n1)C2 | 43.7% |
| CN(C)CCN1CCN(C(=O)c2ccn(C)c(=O)c2)CC1 | -7.31% |
| CC(NC(=O)C1CCN(S(N)(=O)=O)CC1)c1cccc(OC(F)F)c1 (centres undefined) | 17% |
| CCN1CC(C(=O)N2CCN(CCn3cccc3)CC2)CCC1=O (centres undefined) | 6.69% |
| COc1cccc(CN2CCN(c3ccc4nncn4n3)C(C)C2)c1 (centres undefined) | 83% |
| CN1CCCCC(C2CCN(S(=O)(=O)c3cn(C)cn3)CC2)C1=O (centres undefined) | -23.4% |
| O=C(c1cscn1)N1CCC[C@]2(C[C@@H](OCC3CC3)CO2)C1 | 36.9% |
| C=C(Br)CN(C)C1CCN(CCc2ccccn2)CC1 | -9.37% |
| Cc1oc(-c2ccco2)nc1CN1CCc2cncnc2C1 | 45.4% |
| Cc1cc(C(=O)Nc2ccc3c(c2)N(C)CCN(C)C3)on1 | 44.2% |
| CN(Cc1ccsc1)C(=O)c1nc(N2CCCCC2)ncc1Cl | 26.7% |
| O=C(NCCCn1nc2ccccn2c1=O)NCCC1CCC1 | 37.9% |
| CCN1CC(CN(C)Cc2nc(-c3ccc(F)cc3F)oc2C)CC1=O (centres undefined) | 26.5% |
| Cc1[nH]nc2ncc(C(=O)N3CCN(CC(C)O)CC3)cc12 (centres undefined) | -0.96% |
| Cc1cc2nccc(C3CCCN(C(=O)c4cnccn4)C3)n2n1 (centres undefined) | 33.2% |
| Cn1cncc1-c1nnc([C@H]2CCN(Cc3cccnc3)C2)o1 | 39.8% |
| O=C([C@H]1COC[C@H]2CN(C3CCCCC3)C[C@H]21)N1CCOCC1 | 31.2% |
| CCn1cc(-n2cc3nc(N)[nH]cc-3c2=O)cn1 | -8.69% |
| Cn1cc(NC(=O)N2CCC2c2ccccc2)ccc1=O (centres undefined) | 6.1% |
| COc1ccc(C(CNS(=O)(=O)c2cn(C)nc2C)N2CCCC2)cc1 (centres undefined) | 23.15% |
| Cn1cccc1CCC(=O)N1CCC2(CC1)c1ccccc1CC2O (centres undefined) | 60.1% |

Reference: ChEMBL document CHEMBL4513216, “Probing the Open Global Health Chemical Diversity Library for Multistage-Active Starting Points for Next-Generation Antimalarials” (ACS Infect Dis, 2020)
